# In PubChem BioAssay AID623866 (Sanford-Burnham Center for Chemical Genomics, 2012):
# Some of the results follow. Unmarked numbers belong to inactive results. Calls of active or inactive are those of the source. How the calls were made is not given here.
# Biological target: Tyrosine-protein phosphatase non-receptor type 5 (Homo sapiens) (UniProt P54829)
# Test: STEP phosphatase inhibitor hit confirmation, biochemical, fluorescence intensity, single concentration (AID 623866);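 further: 0% = enzyme with substrate plus DMSO and 100% = substrate without enzyme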
# Conditions: recombinant STEP, OMFP fluorogenic substrate, at 20 µM, active compounds read high
# Chain of Tyrosine-protein phosphatase non-receptor type 5 (Homo sapiens) (P54829 whole entry, looked up): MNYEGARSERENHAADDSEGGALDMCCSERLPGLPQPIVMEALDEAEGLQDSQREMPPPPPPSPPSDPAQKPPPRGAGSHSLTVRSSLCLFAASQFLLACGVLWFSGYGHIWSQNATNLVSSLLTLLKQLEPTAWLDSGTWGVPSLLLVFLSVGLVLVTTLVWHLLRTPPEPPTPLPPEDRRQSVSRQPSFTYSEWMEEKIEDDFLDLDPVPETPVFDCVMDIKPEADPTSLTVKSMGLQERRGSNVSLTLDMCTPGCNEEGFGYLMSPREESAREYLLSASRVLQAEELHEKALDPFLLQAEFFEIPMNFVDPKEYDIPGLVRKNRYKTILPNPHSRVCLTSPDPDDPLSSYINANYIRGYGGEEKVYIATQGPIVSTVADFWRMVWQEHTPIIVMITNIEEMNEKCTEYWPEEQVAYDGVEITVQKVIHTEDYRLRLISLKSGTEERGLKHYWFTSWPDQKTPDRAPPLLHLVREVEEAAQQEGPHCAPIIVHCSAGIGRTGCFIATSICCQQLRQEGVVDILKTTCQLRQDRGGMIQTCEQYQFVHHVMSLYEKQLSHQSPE
row,Compound,inhibition
1,COc1ccc2[nH]c(=O)c(-c3noc(-c4ccc(F)cc4)n3)cc2c1,8.96%
2,O=C(NN=Cc1ccccc1O)NN=Cc1ccccc1O,90.1% (active)
3,Nc1c(Cl)cc(-c2csc(N3CCCC3c3nc4cc(Cl)c(Cl)cc4n3CCOCCO)n2)cc1Cl (centres undefined),20.3%
4,N#Cc1c(-c2cccs2)nc(SCC(=O)c2ccc(Br)cc2)[nH]c1=O,103% (active)
5,Cc1ccccc1CC1(CO)CCCN(C(=O)c2cc(-c3ccccc3)no2)C1 (centres undefined),0.313%
6,CCc1ccc(NC(=O)CS(=O)CC(=O)NCCCc2ccccc2)cc1 (centres undefined),-4.12%
7,Cc1cc(C(=O)N2CCN(c3ccccn3)CC2)c(C)o1,7.4%
8,CCCS(=O)(=O)N1CCCC(C(=O)NCc2ccco2)C1 (centres undefined),1.82%
9,O=C(CSC(=S)N1CCCCC1)c1c(F)cccc1F,-5.75%
10,Cc1ccc(-c2nnc(-c3ccc(NC(=O)c4cccs4)cc3)o2)cc1,10.7%
11,O=C(COc1cccc(F)c1)Oc1ccc(C(=O)c2ccccc2)cc1,12.2%
12,Cc1ccc(S(=O)(=O)c2c[nH]c3ccc(Cl)cc3c2=O)cc1,23.8% (active)
13,COCc1c(C(=O)N/N=C/C2CC=CCC2)nnn1-c1nonc1N (centres undefined),-1.89%
14,Cc1c(CCC(=O)O)c(=O)oc2c(C)c(OCc3ccccc3Cl)ccc12,42.7% (active)
15,O=C(Nc1cccnc1)c1cc2cc(Br)ccc2oc1=O,8.13%
16,N#Cc1ccc(C(=O)Nc2cccc3cccnc23)c(F)c1,-3.4%
17,C/C=C/C(=O)Nc1ccc(N2CCN(c3ccc(C(F)(F)F)cn3)CC2)nc1,12.4%
18,O=C(N/N=C/c1coc2ccccc2c1=O)c1cc2ccccc2o1,24.4% (active)
19,Cc1ccc(CNC(=O)CSc2nnc3c(n2)[nH]c2ccc(F)cc23)cc1,-0.633%
20,Cc1ccn2c(-c3csc(Nc4ccc(C(=O)O)cc4)n3)c(C)nc2c1,-1.96%
21,Cc1ccc(OCC(=O)Nc2ccc(-c3nc4ncccc4o3)cc2)cc1,23.6%
22,O=C(N/N=C/c1cccc(Br)c1)c1ccc(N2CCCC2=O)cc1,41.4% (active)
23,COCCN(C(=S)Nc1ccccc1OC)C1CCN(C(C)C)CC1,7.61%
24,C/C(=N\Nc1ccc(S(N)(=O)=O)cc1[N+](=O)[O-])c1cccs1,64.7% (active)
